About 830 (0.38%) of roughly 220,000 compounds were called active.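 Rule for the calls: active = compound inhibiting the enzyme by more than half at any dose during confirmatory dose-response retesting; inconclusive = strong single-dose inhibitors picked by rank but not retested; inactive = the rest.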 Only a sample is shown. Measured potencies and affinities stand elsewhere.
Each compound was assayed against Leucine aminopeptidase (Plasmodium falciparum (isolate 3D7)) (UniProt Q8IL11) (assay: P. falciparum M17LAP inhibitors, primary screen, biochemical, fluorogenic H-Leu-NHMec substrate, 1536-well (AID 1619;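 note: plate controls were full reaction with DMSO carrier for no effect and no enzyme background for full effect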)). Details: recombinant M17LAP, H-Leu-NHMec fluorogenic kinetic assay; at 30 µM; stronger effect = higher value.
Leucine aminopeptidase (Plasmodium falciparum (isolate 3D7)), sequence (Q8IL11 whole entry, looked up): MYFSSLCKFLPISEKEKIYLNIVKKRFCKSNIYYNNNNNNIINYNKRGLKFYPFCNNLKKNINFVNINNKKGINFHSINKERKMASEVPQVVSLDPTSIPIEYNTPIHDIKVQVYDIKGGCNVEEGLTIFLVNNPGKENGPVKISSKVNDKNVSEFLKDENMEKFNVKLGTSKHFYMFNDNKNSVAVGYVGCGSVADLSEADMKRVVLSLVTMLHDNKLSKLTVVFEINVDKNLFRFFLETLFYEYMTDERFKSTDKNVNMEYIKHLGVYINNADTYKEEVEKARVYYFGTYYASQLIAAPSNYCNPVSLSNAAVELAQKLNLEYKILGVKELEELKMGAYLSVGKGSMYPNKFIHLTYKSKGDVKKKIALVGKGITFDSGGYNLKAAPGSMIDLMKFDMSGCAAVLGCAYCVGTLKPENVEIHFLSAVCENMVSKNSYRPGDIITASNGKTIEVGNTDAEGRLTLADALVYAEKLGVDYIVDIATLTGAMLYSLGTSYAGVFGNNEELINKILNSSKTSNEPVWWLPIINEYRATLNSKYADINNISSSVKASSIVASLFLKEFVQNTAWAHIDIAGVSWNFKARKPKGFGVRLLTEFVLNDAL

inhibition, inactive:
CC1CCc2c(sc(NC(=O)c3ccccc3C(=O)O)c2C#N)C1 (stereo unspecified) 1.93%
N#Cc1c(NC(=O)c2ccccc2)sc2c1CCCCC2 21.1%
CC1CCc2sc(NC(=S)NC(=O)c3ccccc3)c(C#N)c2C1 (stereo unspecified) -12%
CC(=O)Nc1sc2c(c1C#N)CCCCC2 -1.44%
N#Cc1c(NC(=O)CCC(=O)O)sc2c1CCCCC2 34.4%
N#Cc1c(NC(=O)C2CC2)sc2c1CCCCC2 28.1%
N#Cc1c(NC(=O)C2CCCO2)sc2c1CCCCCC2 (stereo unspecified) 13.1%
N#Cc1c(NC(=O)C2CCCO2)sc2c1CCCCC2 (stereo unspecified) -2.74%
O=C(Nc1ccccc1NS(=O)(=O)c1ccc(F)cc1)C1CCC1 6.59%
COc1ccc(-c2cn(-c3ccc(SC(F)F)cc3)c3[n+]2CCC3)cc1OC -11.9%
O=C(CCN1C(=O)c2ccccc2C1=O)Nc1cccnc1 11.6%
N#Cc1c(-c2ccccc2)ccnc1N1CCOCC1 0.41%
CCCCC(=O)NC(c1ccc(OC)c(OC)c1)c1c(O)ccc2ccccc12 (stereo unspecified) 5.73%
C=CCNC(=S)Nc1cccc(N)c1 2.22%
Cc1cccc(NC(=O)Cn2nc([N+](=O)[O-])c(Br)c2C)n1 -0.63%
CCCn1c(/N=C/c2c[nH]c3ccccc23)nc2ccccc21 0.08%
CN(CCC#N)C(=O)COC(=O)/C=C/c1ccc2c(c1)OCO2 2.65%
COc1ccc(C2=CC3=C(Br)C(=O)C(C)(OC(=O)C4CCCC4)C(=O)C3=CO2)cc1 (stereo unspecified) 22.1%
CC(=O)Nc1sc2c(c1C#N)CCCC2 -9.07%
CC1(C)Cc2c(sc(NC(=O)Cc3ccccc3)c2C#N)CO1 20.3%
CC(=O)Nc1sc2c(c1C#N)CCC2 -2.63%
Cc1sc(NC(=O)C2CCCC2)c(C#N)c1C 3.61%
CCOC(=O)c1c(NC(=O)C2CC(Cl)=CCC2C(=O)O)sc2c1CC(C)(C)OC2 (stereo unspecified) 42.4%
Cc1sc(NC(=O)C2CCCO2)c(C#N)c1C (stereo unspecified) 5.77%
Cn1nnnc1SCC(=O)Nc1cccc(S(=O)(=O)N2CCCC2)c1 -2.95%
O=C(Nc1nnc(SCc2ccccc2F)s1)c1ccco1 8.78%
Cc1ccc(NC(=O)Nc2cccc(Cl)c2)c(C(=O)O)c1 -7.94%
COc1ccc(OC)c(NC(=O)CN2C(=O)c3ccccc3S2(=O)=O)c1 23.2%
CCOC(=O)c1ccccc1NC(=O)CN1C(=O)c2ccccc2S1(=O)=O -15.2%
CCC(C)NC(=O)c1ccccc1NC(=O)CN1C(=O)c2ccccc2S1(=O)=O (stereo unspecified) -2.81%
COc1ccc(C)cc1NC(=O)CN1C(=O)c2ccccc2S1(=O)=O 11.2%

From PubChem BioAssay AID1619 (SRMLSC, 2009)
